Laboratory results as given in PubChem BioAssay (NCI).
The panel holds about 83,000 compounds, 20% with a hit somewhere; the sample as a whole holds those more often.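 Single-concentration screen, 48 h exposure, 96-well plates. Endpoint: percent growth. Below 10 = active.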 Values without a mark were called inactive. Activity calls are given as the source filed them.

Key:
Experiment in all cases: NCI-60 one-dose screen, 48 h (100 = growth as untreated, 0 = no growth, -100 = all killed)
Conditions in all cases: 10 µM
[1] = tested on: K-562 leukemia
[2] = tested on: MALME-3M melanoma
[3] = tested on: MDA-MB-231 breast
[4] = tested on: RXF 393 renal
[5] = tested on: SF-268 CNS
[6] = tested on: SF-295 CNS
[7] = tested on: SF-539 CNS
[8] = tested on: UACC-257 melanoma
[9] = tested on: M14 melanoma
[10] = tested on: HCT-15 colon
[11] = tested on: HT29 colon
[12] = tested on: SNB-75 CNS
[13] = tested on: SNB-19 CNS
[14] = tested on: U251 CNS
[15] = tested on: PC-3 prostate
[16] = tested on: SK-MEL-5 melanoma
[17] = tested on: LOX IMVI melanoma
[18] = tested on: SK-MEL-28 melanoma
[19] = tested on: SK-MEL-2 melanoma
[20] = tested on: UACC-62 melanoma

| Structure (SMILES) | growth [1] | growth [2] | growth [3] | growth [4] | growth [5] | growth [6] | growth [7] | growth [8] | growth [9] | growth [10] | growth [11] | growth [12] | growth [13] | growth [14] | growth [15] | growth [16] | growth [17] | growth [18] | growth [19] | growth [20] |
| --- | --- | --- | --- | --- | --- | --- | --- | --- | --- | --- | --- | --- | --- | --- | --- | --- | --- | --- | --- | --- |
| COc1cc(-c2nc(Nc3nc4ccccc4s3)[nH]c(=O)c2C#N)cc(OC)c1O | 100% | 118% | 106% | 105% | 123% | 116% | 108% | 102% | 96.3% | 107% | 110% | 88.6% | 96.1% | 105% | 101% | 106% | 106% | 110% | 105% |  |
| CC1=C(N2CCOCC2)C(N2CCOCC2)=C(C)C(=O)C1=O | 93% | 101% | 115% | 101% | 93.3% | 97.2% | 103% | 91.5% | 103% | 99.6% | 111% | 97.4% | 103% | 101% | 104% | 99.2% | 101% | 106% |  |  |
| N#CCCN1C/C(=C/c2ccccc2)C(=O)/C(=C/c2ccccc2)C1 | 2.2% (active) | -28.7% (active) | 13.9% | 50.3% | 24.7% | 26.3% | 76.1% | 56.2% | -9.82% (active) | -56.4% (active) | -48.5% (active) | 62.1% | 68% | -0.696% (active) | 41.1% | 29% | -65.5% (active) | 54.2% | 62.3% |  |
| COc1ccc(/C=C2/CN(C(=O)c3ccccc3F)C/C(=C\c3ccc(OC)cc3)C2=O)cc1 | 2.77% (active) | 62.1% | 70.5% | 12.5% | 51.5% | 50.1% | 93.1% | 71.2% | 1.05% (active) | 18.2% | -82.5% (active) | 68.9% | 77% |  | 52% | 48.6% | -54.5% (active) | 69.4% | 94.1% | 56.5% |
| COc1cc(C(=O)/C=C/c2cc(-c3cc(OC)c(OC)c(OC)c3)n[nH]2)cc(OC)c1OC | 4.46% (active) | -56% (active) | 3.71% (active) | -84.3% (active) | 4.97% (active) | 135% | -56.2% (active) | -1.5% (active) | 6.7% (active) | 3.63% (active) | -47.5% (active) | 54.9% | 55.4% | -57.9% (active) | 12.9% | 21.3% | -62.7% (active) | -59.5% (active) |  |  |
| CCOC(=O)N/N=C\C(C)=N\NC(=O)OCC | 98.7% | 84.5% | 111% | 125% | 105% | 90.9% | 99.9% | 92.6% | 100% | 99.5% | 98% | 92.1% | 98.5% | 92.7% | 93% | 109% | 96.2% | 103% | 111% |  |
| COc1ccccc1/C=C/C(=O)c1ccccc1 | 6.19% (active) | 90.8% | 80.5% | 92% | 87.9% | 101% | 92% | 94.3% | 85.7% | 61.6% | 54.2% | 87.8% | 99.4% | 58.4% | 54.5% | 82.1% | 59.8% | 97.5% | 84% |  |
| O=C(CCCCC(=O)Nc1ccc2c(c1)/C(=C/c1ccc[nH]1)C(=O)N2)NO | 85% | 17.5% | 94.4% | 76.8% | 76.2% | 102% | 81.1% | 70.6% | 58.6% | 96.2% | 68.7% | 47.7% | 83% | 69.3% | 80.1% | 65% | 94.4% | 60.4% | 59.4% |  |
